Data from PubChem BioAssay (EPA / NIEHS).
Results filed as inconclusive are left out. Activity calls are given as the source filed them. How the source made its calls, unless noted: active means hit-call score of the fitted dose curve at least 0.9, where 1 is the maximum; inactive means score below 0.9.

Columns and labels:
[1] = ACEA_ER_80hr: ACEA Biosciences xCELLigence Real-Time Cell Analysis on Estrogen Receptor Agonism for Proliferation (AID 2282667; active means hit-call score of the fitted dose curve at least 0.9, where 1 is the maximum); details: T47D proliferation, impedance (xCELLigence), 80 h
Outline: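 Impedance readout (RT-CES) of T47D proliferation at 80 h post-dose; gain of signal vs DMSO baseline. Compounds: 8 conc, 1:4 serial, top 100 uM final, ≤0.5% DMSO; biological duplicate.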

[2] = ATG_CRE_CIS: Attagene CIS-FACTORIAL HepG2 Assay for human cAMP Responsive Element (CRE) binding protein 3 (AID 2282926); details: HepG2 CRE cis-reporter, Attagene multiplexed mRNA; actives raise or lower the signal
Outline: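 Readout: fluorescently labelled reporter transcripts resolved by capillary electrophoresis after RT-PCR, taken 24 h post-dosing in transfected HepG2. Endogenous transcription factor activity drives each cis-element reporter; gain or loss of signal fitted relative to DMSO control.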

[3] = target: CCAAT/enhancer-binding protein beta (Homo sapiens) (UniProt P17676); test: ATG_C_EBP_CIS: Attagene CIS-FACTORIAL HepG2 Assay for human CCAAT/Enhancer Binding Protein (C/EBP) beta (AID 2282927); details: HepG2 Attagene cis-factorial transcription factor reporter; actives raise or lower the signal
CCAAT/enhancer-binding protein beta (Homo sapiens), sequence (P17676 whole entry, looked up): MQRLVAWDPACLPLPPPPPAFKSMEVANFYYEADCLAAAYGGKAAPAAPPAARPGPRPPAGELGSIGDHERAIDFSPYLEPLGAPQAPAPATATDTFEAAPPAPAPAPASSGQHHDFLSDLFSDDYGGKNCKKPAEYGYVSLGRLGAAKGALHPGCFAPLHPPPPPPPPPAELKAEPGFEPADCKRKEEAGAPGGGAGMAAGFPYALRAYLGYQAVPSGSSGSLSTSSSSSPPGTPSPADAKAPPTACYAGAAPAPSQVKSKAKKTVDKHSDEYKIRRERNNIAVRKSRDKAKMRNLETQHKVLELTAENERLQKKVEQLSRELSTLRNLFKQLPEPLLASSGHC
Outline: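 Endogenous transcription factor activity in human liver HepG2 cells is inferred from induction of a CEBPB-linked reporter mRNA. Exposure lasts 24 h; activity is fitted in both directions relative to DMSO.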

[4] = ATG_CMV_CIS: Attagene CIS-FACTORIAL HepG2 Assay for human CMV (Internal Marker) (AID 2282928); details: HepG2 CMV promoter reporter, transcription factor profiling; actives raise or lower the signal;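 further: endpoint acts as a background internal control marker rather than a target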
Outline: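 Fluorescence intensity of RT-PCR-derived reporter fragments, resolved by capillary electrophoresis, gives the signal. HepG2 liver cells bearing transfected cis-element reporters were treated 24 h; activity in either direction was fit relative to DMSO-treated controls.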

[5] = target: Aryl hydrocarbon receptor (Homo sapiens) (UniProt P35869); test: ATG_Ahr_CIS: Attagene CIS-FACTORIAL HepG2 Assay for human Aryl Hydrocarbon Receptor (Ahr) (AID 2282930); details: HepG2 AhR cis-factorial reporter transcription; actives raise or lower the signal
Aryl hydrocarbon receptor (Homo sapiens), sequence (P35869 whole entry, looked up): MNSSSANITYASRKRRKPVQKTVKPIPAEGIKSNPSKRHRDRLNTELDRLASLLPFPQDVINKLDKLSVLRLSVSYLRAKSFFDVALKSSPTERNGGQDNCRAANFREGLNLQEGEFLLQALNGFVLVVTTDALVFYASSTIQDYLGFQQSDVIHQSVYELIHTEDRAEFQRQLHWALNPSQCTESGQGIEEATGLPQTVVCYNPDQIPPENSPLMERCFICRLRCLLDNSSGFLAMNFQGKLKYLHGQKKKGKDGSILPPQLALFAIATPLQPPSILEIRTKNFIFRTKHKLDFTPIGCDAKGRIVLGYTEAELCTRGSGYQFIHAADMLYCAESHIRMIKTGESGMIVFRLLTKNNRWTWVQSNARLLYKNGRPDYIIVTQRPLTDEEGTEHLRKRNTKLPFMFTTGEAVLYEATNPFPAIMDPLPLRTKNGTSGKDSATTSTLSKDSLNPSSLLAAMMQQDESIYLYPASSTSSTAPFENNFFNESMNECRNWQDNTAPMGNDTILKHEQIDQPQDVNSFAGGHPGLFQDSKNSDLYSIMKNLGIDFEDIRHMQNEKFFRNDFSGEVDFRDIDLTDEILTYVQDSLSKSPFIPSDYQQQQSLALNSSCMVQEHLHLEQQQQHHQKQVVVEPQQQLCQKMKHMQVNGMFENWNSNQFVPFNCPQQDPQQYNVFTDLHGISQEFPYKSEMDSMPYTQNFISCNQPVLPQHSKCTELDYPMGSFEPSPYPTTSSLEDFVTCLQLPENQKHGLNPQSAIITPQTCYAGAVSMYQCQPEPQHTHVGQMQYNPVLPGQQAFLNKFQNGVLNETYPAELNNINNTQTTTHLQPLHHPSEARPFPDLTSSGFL
Outline: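 Transient MRTU transfection of HepG2 → 24 h compound exposure → total RNA, oligo(dT) RT → PCR, 6-FAM extension, HpaI cut → CE fluorescence. DMSO = baseline; bidirectional curve fit.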

[6] = ATG_AP_1_CIS: Attagene CIS-FACTORIAL HepG2 Assay for human Activator Protein 1 (AP-1) (AID 2282931); details: HepG2 Attagene cis-factorial AP-1 reporter mRNA; actives raise or lower the signal
Outline: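 Bidirectional concentration-response fitting against DMSO controls. Underlying signal: reporter mRNA from cis-promoter constructs in transiently transfected HepG2, measured after 24 h by RT-PCR and capillary electrophoresis.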

[7] = ATG_AP_2_CIS: Attagene CIS-FACTORIAL HepG2 Assay for human Activator Protein 2 (AP-2) (AID 2282932); details: HepG2 AP-2 cis-reporter, Attagene transcription factor profiling; actives raise or lower the signal
Outline: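 Transiently transfected HepG2 cells are exposed to chemical for 24 h. Reporter transcripts are then measured as fluorescence following RT-PCR and capillary separation, and gain- or loss-of-signal is fitted relative to DMSO.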

[8] = ATG_BRE_CIS: Attagene CIS-FACTORIAL HepG2 Assay for human Bone Morphogenetic Protein (BMP) Response Element (BRE) (AID 2282933); details: HepG2 BMP response element reporter, Attagene transcription factor profiling; actives raise or lower the signal
Outline: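 Endogenous transcription factor activity at a BMP response element was monitored in transfected HepG2 cells 24 h after dosing. Fluorescent RT-PCR products were resolved by capillary electrophoresis, and activity was fitted in both directions versus DMSO.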

[9] = target: Retinoic acid receptor alpha (Homo sapiens) (UniProt P10276); test: ATG_DR5_RAR_CIS: Attagene CIS-FACTORIAL HepG2 Assay for human Retinoic Acid Receptor Alpha (RARE), DR5 submotif (AID 2282934); details: HepG2 Attagene cis-factorial RARE DR5 reporter, mRNA; actives raise or lower the signal
Retinoic acid receptor alpha (Homo sapiens), sequence (P10276 whole entry, looked up): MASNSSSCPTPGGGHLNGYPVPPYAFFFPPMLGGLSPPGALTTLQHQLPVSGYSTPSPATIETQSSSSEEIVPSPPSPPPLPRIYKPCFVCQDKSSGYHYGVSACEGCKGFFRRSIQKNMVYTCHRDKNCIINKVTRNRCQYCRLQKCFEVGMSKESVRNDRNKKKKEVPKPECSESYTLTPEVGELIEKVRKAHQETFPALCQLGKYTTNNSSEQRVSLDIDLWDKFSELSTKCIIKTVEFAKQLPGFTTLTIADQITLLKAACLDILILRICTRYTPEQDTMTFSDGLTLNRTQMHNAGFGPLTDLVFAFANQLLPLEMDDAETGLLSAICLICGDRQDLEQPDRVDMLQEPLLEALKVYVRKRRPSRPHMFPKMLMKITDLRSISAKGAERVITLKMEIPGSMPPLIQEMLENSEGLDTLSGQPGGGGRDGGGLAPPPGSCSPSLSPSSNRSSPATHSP
Outline: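 Transient MRTU transfection of HepG2; 24 h compound treatment; TriZol RNA, oligo(dT) RT, PCR, FAM labelling, capillary electrophoresis. Bidirectional fit vs DMSO. Endogenous TF activity at DR5 RARE.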

[10] = target: Transcription factor E2F1 (Homo sapiens) (UniProt Q01094); test: ATG_E2F_CIS: Attagene CIS-FACTORIAL HepG2 Assay for human E2F Transcription Factor 1 (AID 2282935); details: HepG2 Attagene cis-reporter, E2F reporter RNA transcripts; actives raise or lower the signal
Transcription factor E2F1 (Homo sapiens), sequence (Q01094 whole entry, looked up): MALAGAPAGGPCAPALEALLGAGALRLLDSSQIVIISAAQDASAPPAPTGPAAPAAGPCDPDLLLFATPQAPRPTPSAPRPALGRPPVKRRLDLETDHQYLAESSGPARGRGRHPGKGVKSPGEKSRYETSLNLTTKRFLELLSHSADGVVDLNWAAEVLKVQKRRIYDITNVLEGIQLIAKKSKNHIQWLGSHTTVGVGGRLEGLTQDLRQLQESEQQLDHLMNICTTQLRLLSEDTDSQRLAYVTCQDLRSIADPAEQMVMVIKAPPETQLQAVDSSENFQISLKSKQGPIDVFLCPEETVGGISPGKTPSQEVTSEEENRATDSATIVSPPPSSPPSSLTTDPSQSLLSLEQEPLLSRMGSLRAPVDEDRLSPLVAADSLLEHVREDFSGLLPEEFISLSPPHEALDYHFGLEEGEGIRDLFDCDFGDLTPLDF
Outline: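 Fluorescent RT-PCR products, digested with HpaI for 2 h at 37 C, are separated by capillary electrophoresis. Source RNA comes from transfected HepG2 cultures treated for 24 h.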

[11] = ATG_M_61_CIS: Attagene CIS-FACTORIAL HepG2 Assay for M61 Transcription Factor (Internal Marker) (AID 2282937); details: HepG2 Attagene CIS-FACTORIAL M61 internal marker reporter; actives raise or lower the signal
Outline: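 Fluorescence from labelled cDNA fragments, separated by capillary electrophoresis, quantifies reporter induction. HepG2 cells bearing transiently transfected cis-promoter MRTUs were incubated with test chemical for 24 h; DMSO defined baseline for gain/loss fitting.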

[12] = ATG_EGR_CIS: Attagene CIS-FACTORIAL HepG2 Assay for human Early Growth Response 1 (EGR1) (AID 2282938); details: HepG2 Attagene CIS-FACTORIAL EGR reporter mRNA; actives raise or lower the signal
Outline: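 Cell-based multiplex transcription assay: HepG2 carrying transfected cis-element reporter units, 24 h chemical treatment. Fluorescence from capillary electrophoresis of RT-PCR products gives mRNA levels; fitting is bidirectional relative to DMSO.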

[13] = ATG_M_19_CIS: Attagene CIS-FACTORIAL HepG2 Assay for M19 Transcription Factor (Internal Marker) (AID 2282939); details: HepG2 Attagene CIS-FACTORIAL M19 internal marker reporter; actives raise or lower the signal
Outline: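 Background-control endpoint from a multiplexed HepG2 reporter panel. Cells carrying cis-regulated reporter constructs are treated 24 h, then reporter transcripts are amplified, fluorescently labelled and sized by capillary electrophoresis. DMSO defines baseline.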

[14] = ATG_ERE_CIS: Attagene CIS-FACTORIAL HepG2 Assay for Estrogen Response Element (ERE) (AID 2282940); details: HepG2 ERE cis-reporter, Attagene RNA transcript; actives raise or lower the signal
Outline: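 Cells used were human hepatoma HepG2, transfected with multiple reporter transcription units under cis-regulatory promoters. Reporter mRNA, read 24 h post-dosing via fluorescent RT-PCR products on capillary electrophoresis, was fitted bidirectionally relative to DMSO.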

[15] = ATG_Ets_CIS: Attagene CIS-FACTORIAL HepG2 Assay for human Erythroblast Transformation Specific (ETS) (AID 2282941); details: HepG2 ETS cis-reporter transcription, actives raise or lower the signal
Outline: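 Multiplexed reporter transcript profiling: HepG2, 24 h treatment, total RNA to cDNA, PCR, 6-FAM labelling, HpaI cut, capillary electrophoresis. Gain- or loss-of-signal fitted against DMSO.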

[16] = target: Hepatocyte nuclear factor 3-beta (Homo sapiens) (UniProt Q9Y261); test: ATG_FoxA2_CIS: Attagene CIS-FACTORIAL HepG2 Assay for human Forkhead box A2 (FOXA2) (AID 2282942); details: HepG2 cis-reporter transcription factor activity, 24 h; actives raise or lower the signal
Hepatocyte nuclear factor 3-beta (Homo sapiens), sequence (Q9Y261 whole entry, looked up): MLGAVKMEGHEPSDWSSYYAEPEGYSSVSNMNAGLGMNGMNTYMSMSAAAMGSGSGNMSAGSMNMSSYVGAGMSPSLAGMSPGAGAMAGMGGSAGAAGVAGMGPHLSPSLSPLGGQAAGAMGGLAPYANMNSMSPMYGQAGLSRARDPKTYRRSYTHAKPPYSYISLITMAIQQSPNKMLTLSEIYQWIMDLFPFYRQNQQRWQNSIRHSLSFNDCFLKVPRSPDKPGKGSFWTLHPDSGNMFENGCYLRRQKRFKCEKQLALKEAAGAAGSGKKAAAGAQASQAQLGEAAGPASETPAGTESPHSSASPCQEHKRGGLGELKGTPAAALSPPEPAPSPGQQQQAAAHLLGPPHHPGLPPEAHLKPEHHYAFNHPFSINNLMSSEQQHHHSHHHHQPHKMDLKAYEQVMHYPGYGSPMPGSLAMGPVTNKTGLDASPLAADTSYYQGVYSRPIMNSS
Outline: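 In transiently transfected human HepG2 cells, promoter-driven reporter mRNA levels after 24 h chemical exposure are determined via RT-PCR with capillary electrophoresis. DMSO serves as baseline for bidirectional fitting.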

[17] = ATG_FoxO_CIS: Attagene CIS-FACTORIAL HepG2 Assay for human Forkhead box O (FoxO) (AID 2282943); details: HepG2 Attagene cis-reporter, FoxO element, mRNA; actives raise or lower the signal
Outline: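 HepG2, transient MRTU transfection (cis element, endogenous TFs). Dose 24 h. TriZol RNA → oligo(dT) RT → PCR → 6-FAM primer extension → HpaI cut → CE. Gain/loss vs DMSO.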

[18] = ATG_GATA_CIS: Attagene CIS-FACTORIAL HepG2 Assay for human GATA Binding Protein (AID 2282944); details: HepG2 GATA cis-element reporter, Attagene multiplex mRNA; actives raise or lower the signal
Outline: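 Endogenous transcription factor activity was captured through cis-promoter-driven reporters in transfected HepG2 cells. After 24 h exposure, reporter transcripts were quantified by RT-PCR with fluorescent capillary electrophoresis, and responses fitted both directions against DMSO.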

[19] = ATG_E_Box_CIS: Attagene CIS-FACTORIAL HepG2 Assay for human Enhancer Box (E-box) (AID 2282936); details: HepG2 E-box cis-reporter transcription, actives raise or lower the signal
Outline: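 Fluorescent reporter fragments separated by capillary electrophoresis gave the signal; mRNA came from HepG2 cells transfected with cis-element reporters and treated 24 h. Curves fitted bidirectionally relative to DMSO controls.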

[20] = ATG_DR4_LXR_CIS: Attagene CIS-FACTORIAL HepG2 Assay for human Liver X Receptor (LXR), DR4 submotif (AID 2282929); details: HepG2 Attagene DR4 cis-reporter, mRNA transcription; actives raise or lower the signal
Outline: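 Measures endogenous transcription factor activity via a DR4-driven reporter transcript in human HepG2 cells. Compounds incubated 24 h; mRNA quantified by RT-PCR and capillary electrophoresis, analysed as gain or loss of signal versus DMSO.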

Measured: AC50

CC(=O)CCC=C(C)C
not listed: [19] | [20]
inactive: all other assays above

O=C1CCCCC1C1CCCCC1 (centres undefined)
not listed: [15] | [20]
inactive: all other assays above

C[N+](C)(C)CCCNS(=O)(=O)C(F)(F)C(F)(F)C(F)(F)C(F)(F)C(F)(F)C(F)(F)C(F)(F)C(F)(F)F
active: [4] 55.4 µM
not listed: [5] | [7]
inactive: all other assays above

CCCC/C=C/C=C\C=O
active: [4] 159 µM | [6] 149 µM | [12] 100 µM
not listed: [11] | [20]
inactive: all other assays above

CCCCC/C=C\C/C=C\CCCCCCCC(=O)O
active: [5] 100 µM | [6] 153 µM
not listed: [12] | [20]
inactive: all other assays above

CCCCc1ccc(Cl)cc1
not listed: [3]
inactive: all other assays above

OCCCc1ccccc1
not listed: [12] | [19] | [20]
inactive: all other assays above

Cc1ccc2c(c1)CCCN2
active: [5] 20.2 µM
not listed: [7] | [20]
inactive: all other assays above

C=CC(C)(O)CC/C=C(\C)CC (centres undefined)
not listed: [9] | [15] | [20]
inactive: all other assays above

O=C(Cl)c1c(Cl)c(Cl)c(C(=O)Cl)c(Cl)c1Cl
not listed: [5] | [6] | [9]
inactive: all other assays above

CCCc1ccc(O)c(OC)c1
active: [20] 33.8 µM
not listed: [5] | [8]
inactive: all other assays above

CCCCOC(=O)CCC(C)=O
not listed: [11] | [20]
inactive: all other assays above

CCCCCCO
not listed: [5] | [7] | [8] | [20]
inactive: all other assays above

N#Cc1ccc(C(c2ccc(C#N)cc2)n2cncn2)cc1
not listed: [12] | [19] | [20]
inactive: all other assays above

CCCCCCCCC(CO)CCCCCC (centres undefined)
active: [2] 100 µM | [4] 8.41 µM | [10] 189 µM | [19] 34.3 µM | [15] 173 µM | [18] 65.5 µM
not listed: [12] | [20]
inactive: all other assays above

Nc1ccc(C(=O)O)cc1
active: [1] 50 µM
not listed: [20]
inactive: all other assays above
